This is an account of results in PubChem BioAssay (NCI).

“And” between values parts separate entries of the source, which are not always exact repeats. Equal entries are not always repeated. Compounds without any hit were thinned out: in the full panel of roughly 79,000, 15% have a hit. Unmarked numbers belong to inactive results. The source made the active and inactive calls. No stated cut-off is given here; in the data, active means growth inhibition above about 70%; inactive means the rest.

Test [1] can be described thus: NCI Yeast Anticancer Drug Screen. Data for the rad50 strain (AID 155).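 Further: 0% = growth of vehicle-only cultures of the same strain.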 To be noted: S. cerevisiae rad50 strain growth inhibition, hits give high values; at 50.0 µM unless noted. In outline: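 Readout: growth inhibition relative to vehicle-treated cultures. Compound exposure was carried out in a genetically defined yeast strain deficient in DNA damage repair.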
Test [2] is described as follows: NCI Yeast Anticancer Drug Screen. Data for the mec2-1 strain (AID 157). To be noted: S. cerevisiae mec2-1 strain, hits give high values; at 50.0 µM unless noted. The procedure, abridged:
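Strain: mec2-1 (DNA repair/cell cycle alteration). Compound exposure, then growth measured; inhibition expressed relative to vehicle.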

Test [3] is described as follows: NCI Yeast Anticancer Drug Screen. Data for the sgs1 mgt1 strain (AID 161).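 Further: 0% = growth of cultures given vehicle only.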 To be noted: S. cerevisiae sgs1 mgt1 strain, hits give high values; at 50.0 µM unless noted. The procedure, abridged: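 Genetically altered yeast, compound exposure, growth inhibition relative to vehicle.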
A short description of test [4]: NCI Yeast Anticancer Drug Screen. Data for the bub3 strain (AID 167). To be noted: S. cerevisiae bub3 mutant strain, hits give high values; at 50.0 µM unless noted. In outline: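 Readout: yeast growth inhibition, expressed relative to vehicle-only wells. The test organism is a mutant strain from a panel with lesions in DNA repair or checkpoint genes.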
Test [5] is described as follows: NCI Yeast Anticancer Drug Screen. Data for the mlh1 rad18 strain (AID 175). The settings on record: S. cerevisiae mlh1 rad18 strain growth inhibition, hits give high values; at 50.0 µM unless noted. In outline: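 Read-out is yeast growth inhibition, calculated against vehicle-only controls. The compound was applied to a strain engineered with DNA damage repair alterations.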

A short description of test [6]: NCI Yeast Anticancer Drug Screen. Data for the cln2 rad14 strain (AID 165).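 Further: 0% = growth equal to vehicle treated cultures.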 The settings on record: S. cerevisiae cln2 rad14 strain, hits give high values; at 50.0 µM unless noted. In outline:
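Compounds are applied to the cln2 rad14 yeast strain, and growth is then compared with that of vehicle-treated cultures to give inhibition.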

As to `CN(C)/C=N/n1c2ccccc2c2ccccc21`, the growth inhibition in test [1] is -1.7%; in test [2] it was -6.8%; in test [3], 0%; in test [4] it was 23.6%; in test [5] it was 14.8%.
As for `CC(=Nc1cccc(Cl)c1)c1ccncc1`, the growth inhibition in test [1] was -44%; in test [2] it was -10.2%; in test [3], -24.6%; in test [4], -6.05%; in test [5], -10.8%.
On to `Cc1c2c(c(C)c3c1C(=O)c1cc4c(cc1C3=O)OCO4)OCO2`, for which the growth inhibition in test [1] is -9.1%; in test [2], -4.35%; in test [3], -5.35%; in test [4], -31.9%; in test [5], -15.4%.
In the case of `CN(C)CC1(C)CC/C(=C\c2ccc3c(c2)OCO3)C1=O` (stereo not given), the growth inhibition is 58.4% in test [1]; 30.4% in test [2]; 45% in test [3]; 29.9% in test [4]; 56% in test [5].
As for `CC1CC(NC(=S)N(C)C)CC(C)(C)C1` (stereo not given), the growth inhibition was 6.9% in test [1]; 3.65% in test [2]; 18.8% in test [3]; 47.9% in test [4]; 3.55% in test [5].
In the case of `O=c1[nH]c(=O)n(C2CC(O)C(CO)O2)cc1C#Cc1c(F)c(F)c(F)c(F)c1F` (stereo not given), the growth inhibition was -17.2% in test [1]; -11.7% in test [2]; -16.4% in test [3]; -13.8% in test [4]; 2.2% in test [5].
Take `Cc1cc(C)c(C(=O)Cc2ccccc2)c(C)c1`: the growth inhibition in test [1] was 18.4%; in test [2], 15.6%; in test [3], 20.2%; in test [4], 11.4%; in test [5] it was 9.45%.
For `COC(NC(=O)Nc1ccccc1C)(C(F)(F)F)C(F)(F)F`, the growth inhibition was -12.3% in test [1]; -22.4% in test [2]; -34.4% in test [3]; -24.4% in test [4]; -12.8% in test [5].
For `COc1ccc(C2(OC)Oc3cc(OC)ccc3-c3nc4ccccc4nc32)cc1` (stereo not given), the growth inhibition was 23.4% in test [1]; 1.25% in test [2]; -4.15% in test [3]; 4.3% in test [4]; 0.4% in test [5].
Turning to `CN(C)c1c2ccccc2c(NC=O)c2ccccc12`, the growth inhibition in test [1] is 3.45%; in test [2], -14.9%; in test [3], 11.7%; in test [4], -1.05%; in test [5], 9%.
The matching figures for `COC(C(=O)NN)c1ccccc1` (stereo not given): -25.1%, -60.5%, -59.8%, -35.5% and -35.8%.
As to `Nc1c(I)cc(I)c(C(=O)O)c1I`, the growth inhibition in test [1] is -44%; in test [2] it was -31.9%; in test [3] it was -17%; in test [4], -25.4%; in test [5] it was -39.1%.
In the case of `Cc1no[n+]([O-])c1/C=N/NS(=O)(=O)c1ccccc1`, the growth inhibition in test [1] was 2.25%; in test [2] it was -17.6%; in test [3], -12.9%; in test [4] it was -2.7%; in test [5] it was -23.1%.
For the molecule `Nc1cc([N+](=O)[O-])ccc1C(=O)O`, the growth inhibition in test [1] is 15.2%; in test [2], 0.05%; in test [3], -11.4%; in test [4], 2.65%; in test [5], -14.3%.
For `N#CCc1nc(-c2cc3ccc(O)cc3oc2=O)cs1`, the growth inhibition is 19.1% in test [1]; 8.45% in test [2]; -25.9% in test [3]; -12.4% in test [4]; -40.8% in test [5].
`N#CCCC(C#N)(CCC#N)C(N)=O`: the growth inhibition in test [1] was 11.9%; in test [2] it was -18%; in test [3], -2.6%; in test [4] it was 5.2%; in test [5], 1.55%.
For `CCc1ccc(-c2cc(-c3ccc(CC)cc3)cc(-c3ccc(CC)cc3)c2)cc1` the same measures were 20.1%, -10.1%, -18.9%, -4.7% and 7.95%.
`c1ccc2c(c1)/C(=N/c1nccs1)N/C2=N\c1nccs1`: the growth inhibition in test [1] was 14.1%; in test [2], -6.35%; in test [3], -12.2%; in test [4], 13.1%; in test [5], -6.65%.
For `O=c1nc(NCc2ccco2)ccn1C1OC(CO)C(O)C1O` (stereo not given), the growth inhibition in test [1] was 12.3%; in test [2], 9.45%; in test [3], 12.6%; in test [4], -0.2%; in test [5], 14.6%.
The matching figures for `CCOC(=O)C(C)NC(=O)C(C)NC(=O)C(C)NC(=O)C(C)NC(=O)C(C)NC(=O)OCc1ccccc1` (stereo not given): 87.1% (active), 85.8% (active), 7.15%, 15.7% and -46.8%.
Regarding `NCC1COC(c2ccccc2)(c2ccccc2)O1` (stereo not given), the growth inhibition in test [1] was -2.25%; in test [2], -12.4%; in test [3], -12.9%; in test [4], 17.8%; in test [5], -7.65%.
Regarding `C=C(NC(=O)C(=C)NC(=O)c1csc(C2=NC3c4csc(n4)C4NC(=O)c5csc(n5)C(C(C)(O)C(C)O)NC(=O)C5CSC(=N5)/C(=C/C)NC(=O)C(C(C)O)NC(=O)c5csc(n5)C3(CC2)NC(=O)C(C)NC(=O)C(=C)NC(=O)C(C)NC(=O)C(C(C)CC)NC2C=Cc3c(C(C)O)cc(nc3C2O)C(=O)OC4C)n1)C(N)=O` (stereo not given), the growth inhibition in test [1] is 11.9% and 15.1%; in test [2] it was 10.8% and -10.4%; in test [3], 13.8% and 18.1%; in test [4], 34.2% and 32.5%; in test [5], 13.2% and 36.2%.
In the case of `OC(COc1cccc(C(F)(F)F)c1)CN1CCN(c2ccc(F)cc2)CC1` (stereo not given), the growth inhibition in test [1] was 86.8% (active); in test [2] it was 88% (active); in test [3] it was 96.3% (active); in test [4], 86.4% (active); in test [5], 92.2% (active).
On to `COc1cc([C@@H]2c3cc4c(cc3[C@H](OC3OC5COC(c6ccco6)OC5C(O)C3O)C3COC(=O)[C@@H]32)OCO4)cc(OC)c1OC` (stereo not given in full), for which the growth inhibition in test [1] is 7.25%; in test [2], 18.8%; in test [3] it was 7.6%; in test [4], 0.2%; in test [5], -42%.
Regarding `CN(N=O)C(=O)NCCCCCNC(=O)N(C)N=O`, the growth inhibition in test [1] is 7.6%; in test [3] it was 14.1%; in test [6], -132%; in test [4], 10.5%; in test [5], -4.85%.
The matching figures for `OCC1C(CO)C2CC1C1N=NN(c3ccccc3)C21` (stereo not given): -4.8%, 8.25%, -11.9%, -0.35% and -13.3%.
As for `C#CCOC(=O)c1ccccc1`, the growth inhibition in test [1] is 1.15%; in test [3], 0.6%; in test [6], -24.2%; in test [4] it was 3.5%; in test [5] it was 0%.
With `Nc1ccc2c(C(F)(F)F)cc(=O)oc2c1`, the growth inhibition was 14.2% in test [1]; 8.2% in test [3]; -29.6% in test [6]; 8.55% in test [4]; 8.8% in test [5].
For `O=C(NC(=S)Nc1ccccc1F)c1cccc([N+](=O)[O-])c1` the same measures were 26.1%, 79.2% (active), 11.4%, 49.7% and 80% (active).
The matching figures for `CNCc1cc(Br)cc(Br)c1O`: 6.9%, 15.4%, -43.1%, 1.45% and -2.6%.
For `CN(C)c1ccc(-c2c3ccccc3nc3ccccc23)cc1`, the growth inhibition is -19.4% and -12.1% in test [1]; 14.2% and -14.2% in test [3]; 0.05% and -26.1% in test [6]; 9.95% and -16.1% in test [4]; -4.7% and 5.8% in test [5].
Consider `CCN(CC)c1ccc2cc(C(=O)NCc3ccccc3)c(=N)oc2c1`, for which the growth inhibition was 9.7% in test [1]; -15.8% in test [3]; 3.45% in test [6]; -38% in test [4]; 7.35% in test [5].
Regarding `O=C1/C(=C/c2cccc(Br)c2)Cc2ccccc21`, the growth inhibition is 20.9% in test [1]; 12.3% in test [3]; 18.1% in test [6]; -1.35% in test [4]; 15.8% in test [5].
For the molecule `C/C=C/C=C/C(=O)OCCCC`, the growth inhibition in test [1] is 6.95%; in test [3], -8.55%; in test [6], 5.65%; in test [4] it was 15.1%; in test [5], -1.75%.
As to `CCCCCCCCC(=O)NCCOC`, the growth inhibition is 10.9% in test [1]; 5.8% in test [3]; -20.8% in test [6]; -2.95% in test [4]; 10.6% in test [5].
For the molecule `Cc1c(Cl)cccc1NC(=O)COc1ccc(Cl)cc1`, the growth inhibition was 16.4% in test [1]; 4.2% in test [3]; -3.7% in test [6]; 6.5% in test [4]; 4.05% in test [5].
As for `COC(=O)C1(CC(=O)c2c(C)[nH]c3ccccc23)NC(=S)NC(=O)C1C#N` (stereo not given), the growth inhibition was -6.35% in test [1]; -21.1% in test [3]; -5.15% in test [6]; -11.1% in test [4]; 26.4% in test [5].
In the case of `CC1(C)SC(c2ccccc2)SC(c2ccccc2)S1` (stereo not given), the growth inhibition in test [1] was 13.7%; in test [3], -3.3%; in test [6], 3.25%; in test [4], -0.8%; in test [5], 17.4%.
Consider `COC(=O)c1ccccc1CC1Cc2ccc3c(c2C1=O)CCCC3` (stereo not given), for which the growth inhibition in test [1] was -1.35%; in test [3], -13.3%; in test [6], 5.4%; in test [4], 17.8%; in test [5], 3.3%.
`Nc1cccc2c1nc(NCCO)c1ccccc12`: the growth inhibition was 23.8% in test [1]; -15.6% in test [3]; -4.5% in test [6]; 10.7% in test [4]; 49.1% in test [5].
`COc1ccc(C2Oc3cc(OC)c(O)cc3[C@@H]2C)cc1` (stereo not given in full): the growth inhibition is -7.35% in test [1]; 2.55% in test [3]; 15.6% in test [6]; 54.8% in test [4]; 31% in test [5].
For `CSc1nc(SC)c2ncn(C3CC(Oc4ccc(C)cc4)C(COc4ccc(C)cc4)O3)c2n1` (stereo not given) the same measures were 15.8%, 17.1%, 10.3%, 8.45% and -18.2%.
Consider `Nc1nc2ncn(CCO)c2c(=O)[nH]1`, for which the growth inhibition in test [1] was 9.4%; in test [3] it was 2.8%; in test [6], -0.65%; in test [4] it was 3.35%; in test [5], 16.4%.
For `COc1ccc(C=O)c(Cl)c1OC`, the growth inhibition in test [1] is 26.8%; in test [3] it was 0.95%; in test [6], 6.55%; in test [4], -7.85%; in test [5], -16.8%.
In the case of `O=[N+]([O-])c1cccc(Nc2nc(Cl)nc(Cl)n2)c1`, the growth inhibition was -0.65% in test [1]; 5.25% in test [3]; -8.25% in test [6]; -18.8% in test [4]; -14.5% in test [5].
